Test [1] concerns the target Cellular tumor antigen p53 (Homo sapiens) (UniProt P04637). The experiment in a line: Primary qHTS for small molecule compounds that upregulate eGFP-tagged delta133p53alpha (in N-terminal) cells. (AID 2060322). Further: nearly all actives have a fitted effect of over 75% in size. Further: potency means the concentration at half of the fitted maximal effect.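 On activation: 0% = DMSO vehicle and 100% = reference activator.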 The note with it: NCI-H358 eGFP-delta133p53alpha fluorescence, 24 h; activation: hits give high values. In a few lines: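 NCI-H358 cells pre-induced 24 h with 10 ng/ml doxycycline to express N-terminal eGFP-delta133p53alpha, then dosed 24 h at 37C without doxycycline; fixed, Hoechst-stained, GFP intensity by laser scanning cytometry, normalized to DMSO (0%) and 57.5 uM 5-azacytidine (100%).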

Test [2] deals with Aldehyde dehydrogenase, mitochondrial (Homo sapiens) (UniProt P05091). The experiment in a line: qHTS for Inhibitors of the Aldehyde Dehydrogenase Family (ALDH2) Primary screen (AID 2061308).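 Further: plate controls were vehicle for no effect and reference inhibitor for full effect; nearly all actives have a fitted effect of over 55% in size.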 As to conditions: ALDH2 enzyme inhibition qHTS, 1536-well; series mostly up to 56 µM. In general terms: qHTS replaces the single test concentration by a dilution series.
In test [3] the target is Retinaldehyde dehydrogenase 3 (Homo sapiens) (UniProt P47895). The experiment in a line: qHTS for Inhibitors of the Aldehyde Dehydrogenase Family (ALDH1A3) Primary screen (AID 2061315).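 Further: plate controls were DMSO vehicle for no effect and reference inhibitor for full effect.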 As to conditions: ALDH inhibition qHTS; series mostly up to 56 µM.
A short description of test [4]: BET inhibitor-based combinations targeting novel dependencies in MECOM-rearranged (r) AML: SET-2 cell line (AID 2202231). Further: nearly all actives have a fitted effect of over 35% in size. Further: potency means the concentration at half of the fitted maximal effect.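 On viability: plate controls were DMSO treated cells for no effect and wells without cells for full effect.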 The note with it: SET-2 AML cells viability, CellTiter-Glo luminescence, 48 h; viability: hits give low values, concentration not given here. The procedure, abridged: (§1)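 A 48 hr incubation preceded viability reading by CellTiter-Glo, with 15 min room-temperature development. Dose series had 11 points; normalization used DMSO and empty wells; AUC was computed and mean-centered per line as Z-AUC.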

The nature of test [5]: BET inhibitor-based combinations targeting novel dependencies in MECOM-rearranged (r) AML: OCI-AML3 cell line (AID 2202232). Further: nearly all actives have a fitted effect of over 35% in size. Further: potency means the concentration at half of the fitted maximal effect. As to conditions: CellTiter-Glo luminescence, 48 h; Potency: OCI-AML3 viability; series mostly up to 46 µM. The procedure, abridged:
as §1
For orientation: In ATP-based viability assays light output follows the ATP content of the culture.

Test [6] is described as follows: BET inhibitor-based combinations targeting novel dependencies in MECOM-rearranged (r) AML: MV-4-11 cell line (AID 2202233). Further: nearly all actives have a fitted effect of over 45% in size. Further: potency means the concentration at half of the fitted maximal effect. The note with it: MV-4-11 AML viability, CellTiter-Glo luminescence, 48 h; series mostly up to 46 µM. The procedure, abridged: (§2)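 Each compound is tested in an 11-point concentration series against 500 seeded cells/well for 48 hr. The luminescent viability signal is normalized to DMSO and blank wells, then reduced to AUC and a cell-line-centred Z-AUC.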

The nature of test [7]: BET inhibitor-based combinations targeting novel dependencies in MECOM-rearranged (r) AML: HNT-34 cell line (AID 2202234). Further: nearly all actives have a fitted effect of over 35% in size. Further: potency means the concentration at half of the fitted maximal effect. As to conditions: HNT-34 AML viability, CellTiter-Glo luminescence, 48 h; series mostly up to 46 µM. In a few lines: as §2
The nature of test [8]: BET inhibitor-based combinations targeting novel dependencies in MECOM-rearranged (r) AML: UCSD-AML1 cell line (AID 2202235). Further: nearly all actives have a fitted effect of over 40% in size. Further: potency means the concentration at half of the fitted maximal effect. As to conditions: UCSD-AML1 AML cells viability, CellTiter-Glo, 48 h; series mostly up to 46 µM. In a few lines: as §2
A short description of test [9]: BET inhibitor-based combinations targeting novel dependencies in MECOM-rearranged (r) AML: AML-194 cell line (AID 2202237; further: nearly all actives have a fitted effect of over 40% in size; further: potency means the concentration at half of the fitted maximal effect). As to conditions: AML-194 (MECOM-r AML) viability, CellTiter-Glo, 48 h; series mostly up to 46 µM. The procedure, abridged: as §1
A short description of test [10]: BET inhibitor-based combinations targeting novel dependencies in MECOM-rearranged (r) AML: AML-191 cell line (AID 2202236; further: nearly all actives have a fitted effect of over 35% in size; further: potency means the concentration at half of the fitted maximal effect). As to conditions: AML-191 viability, CellTiter-Glo luminescence, 48 h; series mostly up to 46 µM. In a few lines: as §1

Several values for one entry are separate records, joined by “and”; a condition that tells them apart may be missing. Equal values may be shown once. Records with an inconclusive call do not appear. Values without a mark were called inactive. Activity calls are given as the source filed them. The call rests on the fitted dose curve; in most records, active means well fitted curve in the direction sought with a large enough effect; inconclusive means small, poorly fitted or top-dose-only effect, or another doubt; inactive means no such curve, though single readings can be large; an effect the other way counts as inactive or inconclusive.

activation, Potency and viability data for 17 molecules are collected here from PubChem BioAssay (NCATS).

Cellular tumor antigen p53 (Homo sapiens), sequence (P04637 whole entry, looked up): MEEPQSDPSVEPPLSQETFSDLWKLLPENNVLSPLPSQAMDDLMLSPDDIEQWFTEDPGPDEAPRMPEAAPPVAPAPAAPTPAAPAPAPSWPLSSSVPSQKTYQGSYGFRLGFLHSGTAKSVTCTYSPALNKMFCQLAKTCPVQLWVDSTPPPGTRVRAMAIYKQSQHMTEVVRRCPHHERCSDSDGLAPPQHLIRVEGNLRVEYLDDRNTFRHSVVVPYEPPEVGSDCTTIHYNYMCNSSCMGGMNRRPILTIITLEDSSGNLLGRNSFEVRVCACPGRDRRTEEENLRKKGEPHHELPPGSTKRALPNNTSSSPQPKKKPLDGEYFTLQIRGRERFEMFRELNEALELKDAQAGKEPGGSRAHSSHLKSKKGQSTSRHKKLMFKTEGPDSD

One may read the viability as a read-out of living cells in per cent, often relative to untreated cells. As for `COc1ccc(Cc2ccc(NC(N)=O)cc2)cc1-c1cccc(Cl)c1`, in [1], the activation was 2.49%. Further, the Potency result in [2], in [3], in test [5], in test [6], in [7] and in [8] was “inactive” throughout. Further, the Potency result in [9] is “inactive”. Besides, the viability in test [4] was 103%.

In the case of `O=C(NCC1CN(c2ccc(N3CCOCC3=O)cc2)C(=O)O1)c1ccc(Cl)s1` (stereo not given), the activation in [1] is -11.9% and 7.67%. Also, the Potency result in [2], in test [3], in test [5], in [6], in test [8] and in test [9] was “inactive” in each case. For the same molecule, the viability in test [4] is 94.7%. Also, the Potency in test [7] is 23.5 µM (active).

For `CNC1CCC(N(Cc2cccc(-c3ccncc3)c2)C(=O)c2sc3ccccc3c2Cl)CC1` (stereo not given), the Potency in test [1] was 24.3 µM (active) and 30.1 µM (active); in test [4], 26.3 µM (active); in test [5], 18.6 µM (active); in test [6], 16.6 µM (active); in [7], 26.3 µM (active); in test [10] it was 20.9 µM (active). Besides, the Potency in test [9] was 23.5 µM (active). The Potency entry in [2] and in [3] was “inactive” in each case.

In the case of `NC(=O)c1ccccc1Nc1ccnc(Nc2cccc(O)c2)n1`, the Potency in [1] was 30.1 µM (active); in test [4] it was 5.9 µM (active); in test [5] it was 18.6 µM (active); in [6], 0.662 µM (active); in [8], 1.66 µM (active); in [10], 5.25 µM (active). In addition, the Potency entry in test [2] and in [3] was “inactive” in each case.

As for `CO[C@@H](C)Cn1c(=O)n(C)c2cnc3ccc(-c4cncc(C(C)(C)O)c4)cc3c21`, in [1], the activation is -10.7%. For the same molecule, the Potency entry in test [2] and in [3] was “inactive” each time. The Potency in test [4] was 0.934 µM (active); in test [5], 1.18 µM (active); in [6], 0.332 µM (active); in test [7], 0.372 µM (active); in [10], 0.235 µM (active).

As to `CCCS(=O)(=O)Nc1ccc(F)c(C(=O)c2c[nH]c3ncc(-c4ccc(Cl)cc4)cc23)c1F`, the activation in test [1] was 15.9% and 18.8%. Moreover, the Potency result in test [2], in test [3], in test [5] and in [9] was “inactive” each time. In addition, the viability in [4] was 117%. Also, the Potency in test [6] was 33.2 µM (active); in test [7] it was 14.8 µM (active).

Consider `CNc1nc(C)nc(N[C@H]2CCC[C@@H](C(=O)NCc3ccc(C#N)cc3C(F)(F)F)C2)n1`, for which the activation in test [1] was 10%. Besides, the Potency entry in [2], in [3], in [5], in [7], in test [8] and in test [10] was “inactive” throughout. The Potency entry in test [9] was “inactive”. Moreover, in test [4], the viability was 108%. Besides, in test [6], the Potency was 16.6 µM (active).

For `CCOC(=O)[C@H]1O[C@@H]1C(=O)N[C@@H](CC(C)C)C(=O)NCCC(C)C`, the activation in test [1] was 4.33%. For the same molecule, the Potency result in test [2], in [3], in [7], in [8] and in test [9] was “inactive” each time. In test [4], the viability is 108%. For the same molecule, the results for the Potency in test [5] and in test [6] were 18.6 µM (active) and 14.8 µM (active), respectively.

Regarding `C=CCn1c(=O)c2cnc(Nc3ccc(N4CCN(C)CC4)cc3)nc2n1-c1cccc(C(C)(C)O)n1`, the Potency in test [1] was 21.7 µM (active) and 2.69 µM (active); in test [4], 1.32 µM (active); in test [5], 1.66 µM (active); in test [6], 0.742 µM (active); in test [7], 0.296 µM (active); in test [8] it was 0.833 µM (active). In addition, the Potency in test [10] and in test [9] was 0.742 µM (active) throughout. Moreover, the Potency result in test [2] and in test [3] was “inactive” each time.

Turning to `O=C1NC(=O)C(c2cnc3ccccn23)=C1c1cn2c3c(cc(F)cc13)CN(C(=O)N1CCCCC1)CC2`, the Potency is 30.1 µM (active) in test [1]; 0.0417 µM (active) in test [4]; 2.95 µM (active) in test [5]; 0.186 µM (active) in test [6]; 0.0661 µM (active) in test [7]; 1.66 µM (active) in [8]. In addition, the Potency was 0.662 µM (active) in test [10] and 3.72 µM (active) in test [9]. Besides, the Potency result in test [2] and in test [3] was “inactive” each time.

Take `NC(=O)c1cccc2[nH]c(-c3ccc([C@H]4CCCN4)cc3F)nc12`: the activation in test [1] was 28.6%. Also, the Potency result in test [2], in test [3] and in test [8] was “inactive” each time. Further, the Potency in test [4] is 20.9 µM (active); in test [5], 20.9 µM (active); in [6], 16.6 µM (active); in [10], 16.6 µM (active).

With `CC(C)c1c2cc(-c3ccnc(NC4CCC(NC5CCOCC5)CC4)n3)ccc2nn1C` (stereo not given), the Potency was 0.478 µM (active) in test [1]; 0.296 µM (active) in [4]; 0.209 µM (active) in [5]; 0.0934 µM (active) in test [6]; 0.235 µM (active) in test [7]; 0.166 µM (active) in [10]. For the same molecule, in [9], the Potency is 0.417 µM (active). Further, the Potency entry in test [2] and in test [3] was “inactive” in each case.

With `O=C(Nc1ccnc(NC(=O)C2CC2)c1)c1c(Cl)cccc1Cl`, the Potency was 12 µM (active) in [1]; 7.42 µM (active) in test [4]; 7.42 µM (active) in test [5]; 4.68 µM (active) in test [6]; 4.17 µM (active) in test [7]; 3.32 µM (active) in [8]. Moreover, the Potency in test [10] was 5.25 µM (active); in [9], 7.42 µM (active). Moreover, the Potency result in [2] and in test [3] was “inactive” throughout.

Turning to `CCCCN(CCCC)C(=O)CN1C[C@H](c2ccc3c(c2)OCO3)[C@@H](C(=O)O)[C@@H]1c1ccc(OC)cc1`, the activation in [1] is -2.39% and -6.46%. The Potency result in [2], in [3], in test [5], in test [6], in test [7] and in test [8] was “inactive” each time. Moreover, the Potency entry in [10] and in test [9] was “inactive” in each case. Further, the viability in test [4] is 107%.

For the molecule `Cc1ccc(C(=O)Nc2ccc(Oc3cc4cnn(C)c4cc3-c3cn[nH]c3)c(F)c2)c(=O)n1-c1ccc(F)cc1`, the Potency in test [1] was 15.1 µM (active); in test [4], 11.8 µM (active); in test [5], 5.25 µM (active); in [6], 0.0053 µM (active); in test [8], 5.25 µM (active). Moreover, the Potency result in test [2] and in [3] was “inactive” in each case.

Turning to `O=C(Nc1ccc(S(=O)(=O)N2CCOCC2)cc1)c1cc(Cl)ccc1NS(=O)(=O)c1ccc(Cl)s1`, the activation in [1] is 0.837%. The Potency result in test [2], in test [3], in [5], in [6] and in test [8] was “inactive” in each case. Besides, the viability in test [4] is 98.4%.

For the molecule `Cc1ccccc1-n1c(Cn2nc(-c3cccc(O)c3)c3c(N)ncnc32)nc2cccc(C)c2c1=O`, in test [1], the activation is 21.6% and 16.7%. Besides, the Potency result in [2], in test [3] and in test [9] was “inactive” throughout. The viability in [4] is 105%. Also, the Potency is 1.86 µM (active) in test [5], 0.296 µM (active) in test [6], 14.8 µM (active) in test [7] and 14.8 µM (active) in [10].
